Measurements taken from PubChem BioAssay AID1159580 (chemical genetic matrix, 2015).
Out of some 5,500 compounds screened, about 2,000 (36%) were called active. Another 18% or so got no clear call; they are omitted. This is one part of the list. Unmarked numbers belong to inactive results. No stated cut-off is given here; in the data, active means normalized growth mostly below about 0.91 (no sharp cut-off); inconclusive means no clear call, values can overlap the other calls; inactive means mostly above about 0.92.

Test: chemical genetic growth profiling, strain panel (AID 1159580);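 further: tested at 20 µM; growth read once vehicle control cultures reached saturation at 30 °C; 1 = growth at the plate median or of vehicle wells; lower values mean less growth of the strain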
Settings: growth OD

CCOc1ccc(Cc2nccc3cc(OCC)c(OCC)cc23)cc1OCC
normalized growth (S. cerevisiae deletion strains, locus YJR075W, strain HOC1, active compounds read low): 0.92
normalized growth (S. cerevisiae deletion strains, locus YKL009W, strain mrt4, active compounds read low): 0.969
normalized growth (S. cerevisiae deletion strains, locus YKL068W, active compounds read low): 0.986
normalized growth (S. cerevisiae deletion strains, locus YKL085W, strain MDH1 (second series), active compounds read low): 0.985
normalized growth (S. cerevisiae deletion strains, locus YKL085W, strain MDH1, active compounds read low): 0.985
normalized growth (S. cerevisiae deletion strains, locus YKL160W, strain elf1, active compounds read low): 0.98
normalized growth (S. cerevisiae deletion strains, locus YKL190W, strain CNB1, active compounds read low): 0.98
normalized growth (S. cerevisiae deletion strains, locus YKR001C, strain vps1, active compounds read low): 0.88 (active)
normalized growth (S. cerevisiae deletion strains, locus YKR026C, strain gcn3, active compounds read low): 0.975
normalized growth (S. cerevisiae deletion strains, locus YKR091W, strain srl3, active compounds read low): 0.979
normalized growth (S. cerevisiae deletion strains, locus YLL001W, strain dnm1, active compounds read low): 0.96
normalized growth (S. cerevisiae deletion strains, locus YLL026W, active compounds read low): 0.984
normalized growth (S. cerevisiae deletion strains, locus YLL041C, strain sdh2, active compounds read low): 0.975
normalized growth (S. cerevisiae deletion strains, locus YLR027C, strain aat2, active compounds read low): 0.97
normalized growth (S. cerevisiae deletion strains, locus YLR039C, strain RIC1, active compounds read low): 0.878
normalized growth (S. cerevisiae deletion strains, locus YLR058C, strain SHM2, active compounds read low): 0.949
normalized growth (S. cerevisiae deletion strains, locus YLR102C, strain apc9, active compounds read low): 0.978
normalized growth (S. cerevisiae deletion strains, locus YLR113W, strain HOG1, active compounds read low): 1.02
normalized growth (S. cerevisiae deletion strains, locus YLR221C, strain rsa3, active compounds read low): 0.982
normalized growth (S. cerevisiae deletion strains, locus YLR258W, strain gsy2, active compounds read low): 0.968
normalized growth (S. cerevisiae deletion strains, locus YLR262C, strain YPT6 (second series), active compounds read low): 0.871
normalized growth (S. cerevisiae deletion strains, locus YLR262C, strain YPT6, active compounds read low): 0.861
normalized growth (S. cerevisiae deletion strains, locus YLR268W, strain sec22, active compounds read low): 0.873 (active)
normalized growth (S. cerevisiae deletion strains, locus YLR320W, strain mms22, active compounds read low): 0.949
normalized growth (S. cerevisiae deletion strains, locus YLR330W, strain CHS5, active compounds read low): 0.979
normalized growth (S. cerevisiae deletion strains, locus YLR342W, strain FKS1 (second series), active compounds read low): 0.901
normalized growth (S. cerevisiae deletion strains, locus YLR342W, strain FKS1, active compounds read low): 0.963
normalized growth (S. cerevisiae deletion strains, locus YLR357W, strain rsc2, active compounds read low): 0.899
normalized growth (S. cerevisiae deletion strains, locus YLR370C, strain arc18, active compounds read low): 0.977
normalized growth (S. cerevisiae deletion strains, locus YLR371W, strain rom2, active compounds read low): 0.966
normalized growth (S. cerevisiae deletion strains, locus YLR384C, strain iki3, active compounds read low): 0.989
normalized growth (S. cerevisiae deletion strains, locus YLR418C, strain cdc73, active compounds read low): 0.772 (active)
normalized growth (S. cerevisiae deletion strains, locus YML016C, strain PPZ1, active compounds read low): 0.973
normalized growth (S. cerevisiae deletion strains, locus YML032C, strain rad52, active compounds read low): 0.943
normalized growth (S. cerevisiae deletion strains, locus YML120C, strain ndi1, active compounds read low): 0.965
normalized growth (S. cerevisiae deletion strains, locus YML124C, strain tub3, active compounds read low): 0.979
normalized growth (S. cerevisiae deletion strains, locus YMR058W, strain fet3, active compounds read low): 0.967
normalized growth (S. cerevisiae deletion strains, locus YMR078C, strain ctf18, active compounds read low): 0.957
normalized growth (S. cerevisiae deletion strains, locus YMR125W, strain sto1, active compounds read low): 1.01
normalized growth (S. cerevisiae deletion strains, locus YMR129W, active compounds read low): 0.984
normalized growth (S. cerevisiae deletion strains, locus YMR205C, strain PFK2, active compounds read low): 0.938
normalized growth (S. cerevisiae deletion strains, locus YMR223W, strain ubp8, active compounds read low): 0.971
normalized growth (S. cerevisiae deletion strains, locus YMR231W, strain pep5, active compounds read low): 0.979
normalized growth (S. cerevisiae deletion strains, locus YMR307W, strain GAS1, active compounds read low): 0.769
normalized growth (S. cerevisiae deletion strains, locus YNL067W, strain RPL9B, active compounds read low): 0.935
normalized growth (S. cerevisiae deletion strains, locus YNL071W, strain lat1, active compounds read low): 0.985
normalized growth (S. cerevisiae deletion strains, locus YNL128W, strain TEP1, active compounds read low): 0.967
normalized growth (S. cerevisiae deletion strains, locus YNL153C, strain GIM3, active compounds read low): 0.961
normalized growth (S. cerevisiae deletion strains, locus YNL183C, strain NPR1, active compounds read low): 0.899
normalized growth (S. cerevisiae deletion strains, locus YNL209W, strain ssb2, active compounds read low): 0.98
normalized growth (S. cerevisiae deletion strains, locus YNL233W, strain BNI4, active compounds read low): 0.917
normalized growth (S. cerevisiae deletion strains, locus YNL248C, strain rpa49, active compounds read low): 0.942
normalized growth (S. cerevisiae deletion strains, locus YNL250W, strain rad50, active compounds read low): 0.98
normalized growth (S. cerevisiae deletion strains, locus YNL271C, strain bni1, active compounds read low): 0.979
normalized growth (S. cerevisiae deletion strains, locus YNL298W, strain CLA4, active compounds read low): 0.993
normalized growth (S. cerevisiae deletion strains, locus YNL307C, strain MCK1, active compounds read low): 0.875 (active)
normalized growth (S. cerevisiae deletion strains, locus YNL322C, strain KRE1 (second series), active compounds read low): 0.982
normalized growth (S. cerevisiae deletion strains, locus YNL322C, strain KRE1, active compounds read low): 0.986
normalized growth (S. cerevisiae deletion strains, locus YNR049C, strain mso1, active compounds read low): 0.965
normalized growth (S. cerevisiae deletion strains, locus YNR052C, strain pop2, active compounds read low): 0.974
normalized growth (S. cerevisiae deletion strains, locus YOL006C, strain TOP1, active compounds read low): 0.771
normalized growth (S. cerevisiae deletion strains, locus YOL012C, strain htz1): 1.53
normalized growth (S. cerevisiae deletion strains, locus YOL147C, strain pex11, active compounds read low): 0.969
normalized growth (S. cerevisiae deletion strains, locus YOR001W, strain rrp6, active compounds read low): 0.966
normalized growth (S. cerevisiae deletion strains, locus YOR061W, strain CKA2, active compounds read low): 0.978
normalized growth (S. cerevisiae deletion strains, locus YOR069W, strain VPS5, active compounds read low): 0.98
normalized growth (S. cerevisiae deletion strains, locus YOR070C, strain gyp1, active compounds read low): 0.976
normalized growth (S. cerevisiae deletion strains, locus YOR080W, strain dia2, active compounds read low): 0.977
normalized growth (S. cerevisiae deletion strains, locus YOR083W, strain WHI5, active compounds read low): 0.95
normalized growth (S. cerevisiae deletion strains, locus YOR106W, strain vam3, active compounds read low): 0.928
normalized growth (S. cerevisiae deletion strains, locus YOR136W, strain idh2, active compounds read low): 0.974
normalized growth (S. cerevisiae deletion strains, locus YOR144C, strain elg1, active compounds read low): 0.974
normalized growth (S. cerevisiae deletion strains, locus YOR184W, strain ser1, active compounds read low): 0.899
normalized growth (S. cerevisiae deletion strains, locus YOR231W, strain MKK1, active compounds read low): 0.978
normalized growth (S. cerevisiae deletion strains, locus YOR265W, strain rbl2, active compounds read low): 0.993
normalized growth (S. cerevisiae deletion strains, locus YOR270C, strain vph1, active compounds read low): 0.849
normalized growth (S. cerevisiae deletion strains, locus YOR290C, strain snf2, active compounds read low): 0.974
normalized growth (S. cerevisiae deletion strains, locus YOR316C, strain cot1, active compounds read low): 0.967
normalized growth (S. cerevisiae deletion strains, locus YPL051W, strain arl3, active compounds read low): 0.948
normalized growth (S. cerevisiae deletion strains, locus YPL055C, strain LGE1, active compounds read low): 0.906
normalized growth (S. cerevisiae deletion strains, locus YPL078C, strain atp4, active compounds read low): 0.962
normalized growth (S. cerevisiae deletion strains, locus YPL106C, strain sse1, active compounds read low): 0.999
normalized growth (S. cerevisiae deletion strains, locus YPL240C, strain hsp82, active compounds read low): 0.991
normalized growth (S. cerevisiae deletion strains, locus YPL241C, strain CIN2, active compounds read low): 0.984
normalized growth (S. cerevisiae deletion strains, locus YPL256C, strain CLN2, active compounds read low): 0.963
normalized growth (S. cerevisiae deletion strains, locus YPR119W, strain clb2, active compounds read low): 0.964
normalized growth (S. cerevisiae deletion strains, locus YPR141C, strain kar3, active compounds read low): 0.974
normalized growth (S. cerevisiae deletion strains, locus YPR163C, strain tif3, active compounds read low): 0.898 (active)
normalized growth (S. cerevisiae deletion strains, locus YPR167C, strain met16, active compounds read low): 0.97
normalized growth (S. cerevisiae deletion strains, strain wtn01, active compounds read low): 0.924
normalized growth (S. cerevisiae strains, strain wild type, active compounds read low): 0.961
